Publication PMC4336329 (PLoS ONE, 2015)
Out of some 310,000 compounds screened, about 14,000 (4.5%) showed an effect of 50% or more. Effects have a minus sign here. Shown is part of a subset that was picked to be rich in strong results.

target: human ether-à-go-go-related gene (hERG) potassium channel (human, UniProt Q12809); experiment: primary screen, population patch clamp on CHO cells stably expressing hERG; higher = less effect of the substance
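Note: peak tail current of the secondary pulse compared with the same well before compound.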

Chain of human ether-à-go-go-related gene (hERG) potassium channel (Q12809 whole entry, looked up): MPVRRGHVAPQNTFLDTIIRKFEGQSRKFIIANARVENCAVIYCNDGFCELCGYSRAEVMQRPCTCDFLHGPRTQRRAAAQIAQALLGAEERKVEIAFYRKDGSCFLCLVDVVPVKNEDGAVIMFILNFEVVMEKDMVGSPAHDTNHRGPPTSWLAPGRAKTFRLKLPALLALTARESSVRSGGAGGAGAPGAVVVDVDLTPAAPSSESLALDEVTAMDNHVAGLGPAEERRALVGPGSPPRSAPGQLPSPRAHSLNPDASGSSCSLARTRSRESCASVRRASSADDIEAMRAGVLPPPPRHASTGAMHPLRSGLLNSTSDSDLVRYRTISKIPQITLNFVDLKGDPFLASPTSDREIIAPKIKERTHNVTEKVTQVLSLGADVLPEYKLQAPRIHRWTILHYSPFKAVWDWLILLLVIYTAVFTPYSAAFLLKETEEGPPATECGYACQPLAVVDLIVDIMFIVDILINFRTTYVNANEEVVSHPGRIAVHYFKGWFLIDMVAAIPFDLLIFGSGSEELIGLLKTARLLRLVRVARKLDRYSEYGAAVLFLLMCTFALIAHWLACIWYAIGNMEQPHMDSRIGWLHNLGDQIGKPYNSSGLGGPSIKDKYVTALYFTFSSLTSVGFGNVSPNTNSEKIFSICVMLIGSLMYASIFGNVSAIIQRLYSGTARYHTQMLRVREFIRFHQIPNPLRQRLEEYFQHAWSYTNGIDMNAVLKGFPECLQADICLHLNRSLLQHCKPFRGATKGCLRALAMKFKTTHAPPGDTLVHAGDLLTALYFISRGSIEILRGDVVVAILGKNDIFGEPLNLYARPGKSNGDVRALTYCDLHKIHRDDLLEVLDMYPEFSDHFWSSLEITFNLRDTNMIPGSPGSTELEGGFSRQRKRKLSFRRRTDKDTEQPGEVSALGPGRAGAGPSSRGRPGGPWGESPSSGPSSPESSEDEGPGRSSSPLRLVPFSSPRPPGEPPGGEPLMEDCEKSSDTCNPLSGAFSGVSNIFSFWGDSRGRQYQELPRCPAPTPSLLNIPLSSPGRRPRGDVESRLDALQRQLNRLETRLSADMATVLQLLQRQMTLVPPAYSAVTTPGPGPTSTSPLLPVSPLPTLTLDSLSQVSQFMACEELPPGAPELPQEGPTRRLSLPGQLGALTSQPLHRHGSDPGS

SMILES	hERG current change (%, negative = inhibition) at 10uM
Cl.OC(CCCN1CCCCC1)(c1ccccc1)c1ccccc1	-44%
COc1cccc(NC(=O)[C@H](NC(=O)[C@@H]2Cc3ccccc3CN2)c2ccccc2)c1	-76.4%
O=C(NC(=S)NCC1CCCO1)c1ccccc1Br (stereo not drawn)	4.66%
C=CCNC(=O)c1cc(-c2ccncc2)nc2c(C)cc(C)cc12	-43.5%
CN(CCn1ccnc1)Cc1cn(-c2ccccc2)nc1-c1ccc2c(c1)OCO2	-62.9%
CCOC(=O)c1cc2occc2n1CC(=O)N1CCOCC1	6.95%
Cc1noc(C)c1CSCC(=O)Nc1cc(C(F)(F)F)ccc1N1CCOCC1	-37.9%
COc1ccc(CN2CCN(CCc3ccccc3)C(CCO)C2)c(Cl)c1OC (stereo not drawn)	-60.1%
Cc1ccc(C(=O)NCCc2ccc(S(N)(=O)=O)cc2)o1	16.1%
CCOC(=O)c1cc2nc(-c3ccccc3)cc(C)n2n1	5.61%
COc1ccc2c(c1)-c1c(ssc1=S)C(C)(C)N2S(=O)(=O)c1ccc(C)cc1	2.55%
N/C(=N\c1nc2ccccc2o1)NC(=O)c1ccc(Cl)cc1	35.6%
CCOC(=O)N1CCN(c2ncnc3scc(-c4ccccc4)c23)CC1	-32.6%
OC(CNCc1ccc(F)cc1)(c1ccc(F)cc1)c1ccc(F)cc1	-33.7%
Cc1nc2ccccc2c(=O)n1-c1cccc(O)c1	14.1%
Cc1nc2c(C)cccn2c(=O)c1NC(=O)c1ccc(Br)o1	5.14%
O=C(CNC1CCCC1)Nc1ccc(S(=O)(=O)N2CCCCC2)cc1	-0.797%
COc1ccc(C(c2sc3nc(C)nn3c2O)N2CCN(Cc3ccccc3)CC2)cc1OC (stereo not drawn)	-18.3%
CCCNCC1C(Oc2ccc(Cl)cc2)C(=O)N1c1ccccc1C (stereo not drawn)	-48.6%
CC(=O)NCC(O)c1ccc([N+](=O)[O-])cc1 (stereo not drawn)	13.6%
CC(C)NC(=S)N/N=C1\CCCCc2ccccc21	-21.1%
O=C1CCC/C(=N/NC(=O)c2sc3ccccc3c2Cl)C1	5.82%
CC(C)Oc1cccc(C(=O)C2CCCN(S(=O)(=O)C(C)C)C2)c1 (stereo not drawn)	-21.7%

SMILES	hERG current change (%, negative = inhibition) at 10uM
CCCOc1ccc(/C=N/NC(=S)Nc2ccccc2[N+](=O)[O-])c(O)c1	24.3%
Cc1ccc(S(=O)(=O)Nc2ccc(C(=O)N3CCCC3)cc2)cc1	-0.474%
Cc1ccccc1N(C)C(=O)C1CCCN(c2ncnc3c2nc2n3CCCCC2)C1 (stereo not drawn)	-7.96%
COc1ccc(-c2noc(CN(C(=O)c3c(-c4ccccc4Cl)noc3C)C(C)C)n2)cc1	14.8%
CN(c1ccccc1)S(=O)(=O)c1ccc(Cl)c(C(=O)Nc2ccncc2)c1	-5.35%
CCOCCCNC(=O)Cc1ccc(-n2c(CC)nc3cccnc32)cc1	-8.18%
COc1ccc(NC(=O)c2ccc(Cl)c(S(=O)(=O)N3CCc4ccccc4C3)c2)cn1	-46.8%
Cc1c(CN2CCC(n3nccc3NC(=O)C3CCOC3)CC2)[nH]c2ccccc12 (stereo not drawn)	-30.6%
O=C(CN1CCN(C/C=C/c2ccccc2)CC1)Nc1ccc(F)cc1F	-78.1%
CCCCN1C(=O)C(=O)N(CC(=O)Nc2sc(CC)cc2C(=O)OCC)C1=O	-10%
O=C(CCc1ccncc1)NC1CCCc2c1cnn2-c1ccc(F)cc1F (stereo not drawn)	-12.5%
CCc1c(C)nc2ncnn2c1N1CCCC(C(=O)NCc2ccc3c(c2)OCO3)C1 (stereo not drawn)	-37.4%
CC(C)Oc1ccccc1/C=N/NC(=O)C1CC1	7.57%
O=C(c1ccco1)N1CCN(c2ncnc3c2cnn3-c2ccccc2)CC1	-64.5%
COC(=O)c1c(NC(=O)CCN2CCOCC2)sc2c1CCCC2	-26%
O=[N+]([O-])c1ccc(CNc2cccc(F)c2)s1	-32.3%
CC(C)N1CCN(Cc2cc(F)ccc2-n2cccn2)CC1CCO (stereo not drawn)	11.2%
CC(C)CN1CCN(Cc2cccc3ncccc23)CC1CCO (stereo not drawn)	-2.49%
O=C(O)c1ccc(NS(=O)(=O)c2cc(C(=O)O)ccc2Br)cc1	17%
CCOc1ccccc1NC(=O)Cn1c(=O)n(-c2ccccc2)c(=O)c2oc3ccccc3c21	-16.4%
COC(=O)c1ccc(C(=O)OC)c(NC(=O)CN(c2ccc3c(c2)OCO3)S(C)(=O)=O)c1	-21.1%
Cc1c(C)c(C)c2[nH]c(=S)[nH]c2c1C	24.9%
FC(F)(F)c1ccc(-c2noc(CN3CCCN(C4CCCCC4)CC3)n2)cc1	-75.7%

SMILES	hERG current change (%, negative = inhibition) at 10uM
CN(CC(=O)N1CCc2ccccc21)S(=O)(=O)c1cccs1	-22%
CN1CCN(C2CCCCC2NS(=O)(=O)c2ccccc2)CC1 (stereo not drawn)	9.24%
CCCN(CC1CC1)C(=O)COc1ccccc1C(=O)NCc1ccccc1	-56%
O=C(COC(=O)C1=NNC(=O)CC1)NCCc1ccccc1	17.4%
COc1ccc(OCCn2ccnc2C)cc1.O=C(O)C(=O)O	-0.197%
Cl.OCCN1CCN(c2nc(NCc3ccco3)c3ccccc3n2)CC1	-75.3%
CCC(C)Sc1nnc(NC(=O)C2CCN(C(=O)c3ccco3)CC2)s1 (stereo not drawn)	-57.2%
CC1CCc2c(sc3ncnc(N4CCOCC4)c23)C1 (stereo not drawn)	-16.6%
O=C(COC(=O)c1cc(=O)[nH]c2ccccc12)Nc1ccc(Cl)cn1	6.92%
Cc1occc1-c1nnc(SCC(=O)NCc2cccs2)n1-c1ccc(F)cc1	-60.2%
CCOC(=O)NNc1nncc2ccccc12.Cl	2.17%
CCN1CCCC1CNC(=O)c1[nH]c2ccc(OC)cc2c1C (stereo not drawn)	-51.2%
CC(=O)c1cccc(NC(=O)CSc2nc(=O)n(CCN3CCOCC3)c3c2CCCC3)c1	-11.2%
Cc1ccc(CN2CCN(Cc3cccc4nccnc34)CC2CCO)cc1 (stereo not drawn)	-66.6%
N#Cc1ccccc1NC(=O)CN1CCOCC1	13.4%
CN(c1ccccc1)S(=O)(=O)c1ccc(Cl)c(C(=O)NCCc2c[nH]c3ccccc23)c1	-15.8%
Cc1cc(N/N=C/c2ccc(O)cc2O)c2ccccc2n1	4.97%
Cc1cc(S(=O)(=O)NCC(c2ccc(F)cc2)N2CCN(C)CC2)ccc1F (stereo not drawn)	-68.4%
OC(COc1ccccc1)CN(Cc1ccccc1)CC(O)COc1ccccc1 (stereo not drawn)	-9.08%
CC(=O)NCCc1nc2cc(NC(=O)COc3ccc(C)cc3)ccc2n1C	14.2%
CCn1c(SCC(=O)OC)nnc1C1CCCCC1	6.57%
O=C(O)C1CCCCC1C(=O)Nc1nc(-c2ccc(Cl)s2)cs1 (stereo not drawn)	13.7%
C/C=C/c1cc(CN2CCN(c3ccc(OC)cc3)CC2)c(O)c(OC)c1	-68.7%

SMILES	hERG current change (%, negative = inhibition) at 10uM
O=C(Nc1cc(C(F)(F)F)ccc1N1CCOCC1)c1cn2ccccc2n1	-2.98%
OC(COC(c1ccccc1)c1ccccc1)CN1CCc2ccccc2C1 (stereo not drawn)	-76.9%
CCc1ccc(CN2CCC(N3CCC(C(=O)N4CCCC4)CC3)CC2)o1	-70%
NC(N)=N/N=C/c1ccc(OS(=O)(=O)c2ccccc2)cc1	-55.6%
CCN(CC)CCCN(C(=O)c1cccs1)c1nc(-c2ccc(OC)cc2)cs1	-83.3%
CCN(CC)CC(O)COc1ccccc1C(=O)CCc1ccccc1 (stereo not drawn)	-3.49%
CCCCn1c2ccc(F)cc2c2nnc(NN)nc21	-44.9%
O=C(Nc1ccc(Cl)cc1)C1CCCN1C(=O)NCc1ccccc1 (stereo not drawn)	10.2%
CC(=O)Nc1nc(SCc2ccc(Cl)cc2Cl)n[nH]1	16.4%
Cc1ccccc1NC(=O)CSc1nnc2ccc(-c3cccnc3)nn12	-33%
COc1ccccc1C(=O)Nc1ccnn1C1CCN(Cc2ncc[nH]2)CC1	-16.3%
CCN(CC)CCN(C(=O)c1ccc(S(=O)(=O)N2CCOCC2)cc1)c1nc2cc3c(cc2s1)OCCO3.Cl	-69.2%
CCNC(=O)N1CCC(c2nc3ccccc3s2)CC1	10.3%
CC(C)CCNC(=O)C1CCN(C(=O)N(C)C)CC1	14.5%
COc1ccc2c(=O)c3c(=O)n(-c4ccc(C)cc4)c(-c4ccccc4)nc3oc2c1	6.84%
COc1cccc(C(=O)C2CCCN(Cc3ccc(F)cc3)C2)c1 (stereo not drawn)	-18.6%
O=C(OCc1ccccc1)c1cc(S(=O)(=O)N2CCCCC2)ccc1N1CCOCC1	-27.3%
O=C(COC(=O)/C=C/c1ccc(F)cc1)NCc1cccs1	8.26%
Cc1ccccc1-n1c(SCc2cc(=O)n3ccccc3n2)nc2[nH]ncc2c1=O	-35.2%
CCOC(=O)c1c(C)[nH]c(C)c1C(=O)COC(=O)c1nc2nccc(C)n2n1	24.8%
CCn1c2ccccc2c2nnc(SCCN3CCOCC3)nc21	3.2%
